# In the supplement of paper PMC8728848:
# This excerpt belongs to a sample that is enriched for the strongest signals.
# B1: Epa21 (Candida glabrata) (protein)
# chain: MGSSHHHHHHSSGLVPRGSHMASTPNIESHPQGCSPVDTSGIKPGLKMDLYRFPITPPGTGCWSWDWLTVTPDFPRSGYWKWPKIAEVDGVVGPLHLDSGHPTCDPLTSVLPHGFNYLQSITTTNFTMVLHGYFVPKQSGKYTFEFKADDALLLNLGAGNAFSCCDYNNSQYNQGEYLAYAIWSKNNQTATLYLEKGIYYPIRVFYHNRCCGAYMDVVYYFNDSPIPNRDFSGLLFSIPDSDSCDANI
# How the values were obtained:
# Assay in all cases: glycan array binding signal (z-score within array); higher = stronger binding
# Settings in all cases: glycan notation: IUPAC condensed, linker removed
# [1] = target: Fuc(a1-2)Gal(b1-4)Fuc(a1-3)]GlcNAc(b1-2)Man(a1-3)[Fuc(a1-2)Gal(b1-4)[Fuc(a1-3)]GlcNAc(b1-2)Man(a1-6)]Man(b1-4)GlcNAc(b1-4)GlcNAc
# How it was run: (§1)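 The binding signal is a Z-score computed within each array. Data were drawn from 3228 arrays in the Consortium for Functional Glycomics database, restricted to those with a known protein sequence. Scores were averaged over arrays of the same protein sequence at different concentrations or buffers, and over linkers, and negative values can be taken as non-binding.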
# [2] = target: Fuc(a1-2)Gal(b1-4)GlcNAc(b1-3)[Fuc(a1-2)Gal(b1-4)GlcNAc(b1-6)]GalNAc
# How it was run: as §1
# [3] = target: Fuc(a1-2)Gal6S(b1-3)GlcNAc6S
# How it was run: as §1
# [4] = target: Fuc(a1-2)[Gal(a1-3)]Gal(b1-3)GlcNAc(b1-2)Man(a1-3)[Fuc(a1-2)[Gal(a1-3)]Gal(b1-3)GlcNAc(b1-2)Man(a1-6)]Man(b1-4)GlcNAc(b1-4)GlcNAc
# How it was run: as §1
# [5] = target: Fuc(a1-2)[Gal(a1-3)]Gal(b1-4)GlcNAc(b1-6)GalNAc
# How it was run: as §1
# [6] = target: Fuc(a1-2)[GalNAc(a1-3)]Gal(b1-4)GlcNAc(b1-6)GalNAc
# How it was run: as §1
# [7] = target: Fuc(a1-2)[GalNAc(a1-3)]Gal(b1-4)[Fuc(a1-3)]GlcNAc
# How it was run: as §1
# [8] = target: Fuc(a1-3)[Gal(b1-4)]GlcNAc(b1-2)Man
# How it was run: as §1
# [9] = target: Fuc(a1-3)[Gal(b1-4)]GlcNAc(b1-3)Gal(b1-4)[Fuc(a1-3)]GlcNAc
# How it was run: as §1
# [10] = target: Fuc(b1-3)GlcNAc
# How it was run: as §1
# [11] = target: Gal(a1-3)Gal(b1-4)Glc
# How it was run: as §1
# [12] = target: Gal(a1-3)Gal(b1-4)GlcNAc(b1-3)GalNAc
# How it was run: as §1
# [13] = target: Gal(a1-3)GalNAc
# How it was run: as §1
# [14] = target: Gal(a1-4)GlcNAc
# How it was run: as §1
# [15] = target: Gal(b1-3)GlcNAc(b1-3)Gal(b1-4)GlcNAc
# How it was run: as §1
# [16] = target: Gal(b1-3)GlcNAc(b1-3)Gal(b1-4)[Fuc(a1-3)]GlcNAc(b1-6)[Gal(b1-3)GlcNAc(b1-3)]Gal(b1-4)Glc
# How it was run: as §1
# [17] = target: Gal(b1-3)GlcNAc(b1-3)GalNAc
# How it was run: as §1
# [18] = target: Gal(b1-4)GlcNAc(b1-2)Man(a1-3)[Gal(b1-4)GlcNAc(b1-2)Man(a1-6)][GlcNAc(b1-4)]Man(b1-4)GlcNAc(b1-4)[Fuc(a1-6)]GlcNAc
# How it was run: as §1
# [19] = target: Gal(b1-4)GlcNAc(b1-3)Gal(b1-4)GlcNAc(b1-3)Gal(b1-4)GlcNAc(b1-2)Man(a1-3)[Gal(b1-4)GlcNAc(b1-3)Gal(b1-4)GlcNAc(b1-3)Gal(b1-4)GlcNAc(b1-2)Man(a1-6)]Man(b1-4)GlcNAc(b1-4)GlcNAc
# How it was run: as §1
# [20] = target: Gal(b1-4)GlcNAc(b1-3)Gal(b1-4)GlcNAc(b1-3)[Gal(b1-4)GlcNAc(b1-3)Gal(b1-4)GlcNAc(b1-6)]GalNAc
# How it was run: as §1
# [21] = target: Gal(b1-4)GlcNAc(b1-3)Gal(b1-4)GlcNAc(b1-6)[Gal(b1-3)]GalNAc
# How it was run: as §1
# [22] = target: Gal(b1-4)GlcNAc(b1-3)Gal(b1-4)[Fuc(a1-3)]GlcNAc(b1-3)Gal(b1-4)[Fuc(a1-3)]GlcNAc
# How it was run: as §1
# [23] = target: Gal(b1-4)GlcNAc(b1-6)GalNAc
# How it was run: as §1
# [24] = target: Gal6S(b1-4)Glc6S
# How it was run: as §1
# [25] = target: Gal6S(b1-4)GlcNAc6S
# How it was run: as §1
# [26] = target: GalNAc(b1-4)GlcNAc(b1-2)Man(a1-3)[GalNAc(b1-4)GlcNAc(b1-2)Man(a1-6)]Man(b1-4)GlcNAc(b1-4)GlcNAc
# How it was run: as §1
# [27] = target: GlcA(b1-3)GlcNAc
# How it was run: as §1
# [28] = target: GlcNAc(a1-4)Gal(b1-4)GlcNAc
# How it was run: as §1
# [29] = target: GlcNAc(b1-2)Gal(b1-3)GalNAc
# How it was run: as §1
# [30] = target: GlcNAc(b1-6)Gal(b1-4)GlcNAc
# How it was run: as §1
binder,measurement,setting,value
B1,glycan array binding signal (z-score),[1],2.49
same,glycan array binding signal (z-score),[2],-0.296
same,glycan array binding signal (z-score),[3],4.29
same,glycan array binding signal (z-score),[4],-0.507
same,glycan array binding signal (z-score),[5],-0.214
same,glycan array binding signal (z-score),[6],-0.634
same,glycan array binding signal (z-score),[7],-0.093
same,glycan array binding signal (z-score),[8],-0.558
same,glycan array binding signal (z-score),[9],0.064
same,glycan array binding signal (z-score),[10],-1.01
same,glycan array binding signal (z-score),[11],-0.176
same,glycan array binding signal (z-score),[12],1.03
same,glycan array binding signal (z-score),[13],-0.135
same,glycan array binding signal (z-score),[14],4.26
same,glycan array binding signal (z-score),[15],-0.56
same,glycan array binding signal (z-score),[16],-0.438
same,glycan array binding signal (z-score),[17],-0.317
same,glycan array binding signal (z-score),[18],-0.687
same,glycan array binding signal (z-score),[19],2.55
same,glycan array binding signal (z-score),[20],1.89
same,glycan array binding signal (z-score),[21],2.73
same,glycan array binding signal (z-score),[22],-0.493
same,glycan array binding signal (z-score),[23],-0.047
same,glycan array binding signal (z-score),[24],2.89
same,glycan array binding signal (z-score),[25],3.19
same,glycan array binding signal (z-score),[26],0.288
same,glycan array binding signal (z-score),[27],0.14
same,glycan array binding signal (z-score),[28],-0.35
same,glycan array binding signal (z-score),[29],-0.466
same,glycan array binding signal (z-score),[30],0.013
